Activation data for 91 compounds are collected here from PubChem BioAssay AID1777 (Sanford-Burnham Center for Chemical Genomics, 2009).

Out of some 280,000 compounds screened, about 50 (0.02%) were called active. For the sample, actives were picked, then their nearest neighbours and some compounds at random. Results with a measured potency or affinity are listed apart. Unmarked numbers belong to inactive results. No stated cut-off is given here; in the data, active means activation above about 50% (passing the limit was not always enough); inactive means the rest.

This assay deals with Kappa-type opioid receptor (Homo sapiens) (UniProt P41145). In words: KOR agonists, beta-arrestin recruitment, primary screen, cell-based, luminescence, uHTS (AID 1777). To be noted: at 10 µM, stronger effect = higher value. In general terms: Arrestin recruitment assays detect the binding of arrestin to an activated receptor.
Kappa-type opioid receptor (Homo sapiens), sequence (P41145 whole entry, looked up): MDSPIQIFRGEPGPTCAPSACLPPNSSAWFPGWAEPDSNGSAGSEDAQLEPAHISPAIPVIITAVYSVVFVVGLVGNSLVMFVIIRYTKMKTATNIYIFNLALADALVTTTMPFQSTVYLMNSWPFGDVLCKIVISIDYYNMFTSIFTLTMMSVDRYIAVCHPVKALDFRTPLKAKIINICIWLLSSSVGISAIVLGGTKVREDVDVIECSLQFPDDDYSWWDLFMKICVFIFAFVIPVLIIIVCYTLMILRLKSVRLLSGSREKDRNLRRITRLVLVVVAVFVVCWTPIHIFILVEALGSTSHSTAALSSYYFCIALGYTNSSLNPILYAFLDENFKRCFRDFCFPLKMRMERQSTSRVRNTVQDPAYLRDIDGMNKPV
Regarding `COc1ccc(OC)c(NC(=O)c2ccc(CSc3ncccn3)cc2)c1`, the activation was -7.7%.
For the compound `O=C1CN(CC(=O)N2CCCCC2)c2ccccc2O1`, the activation is -1.4%.
The result for `O=C(CSc1nnc(-c2ccccn2)n1Cc1ccco1)c1ccccc1` reads 15.7%.
As for `CNC(=O)/C(C#N)=C/c1ccc(-c2nc3ccccc3s2)o1`, the figure is 169% (active).
As for `CC1CCCN(C(=S)Nc2ccc(S(=O)(=O)N3CCCCC3)cc2)C1` (stereo unspecified), the figure is -0.4%; as for `Cc1ccc2c(CC(=O)NCC3COc4ccccc4O3)coc2c1` (stereo unspecified), -4.2%; as for `CCc1ccccc1OCC(=O)N(CC)CC(=O)NCc1ccc(F)cc1`, -3%.
Regarding `C(=C\c1ccccc1)/CNCC1CCCO1` (stereo unspecified), the activation was 2%.
The result for `OCCCCNCc1ccc(OCc2ccc(Cl)cc2Cl)cc1` reads 3.1%; that for `CCOC(=O)CSc1nnc2n(Cc3ccccc3)c(=O)c3c4c(sc3n12)CCC4`, -9.3%; that for `Cc1cc(C)cc(C(=O)NCC(=O)OCC(=O)N2CCN(S(=O)(=O)c3ccc4ccccc4c3)CC2)c1`, -0.4%.
The result for `Brc1ccc(CSc2nnc(-c3cnccn3)n2Cc2ccco2)cc1` reads 41.3%; that for `Cc1cccc(C)c1NC(=O)C1(N(Cc2ccco2)C(=O)Cn2nnnc2N)CCCCC1`, -0.3%; that for `COC(=O)C1=CN(CC2CCCO2)C=C(C(=O)OC)C1c1ccsc1` (stereo unspecified), -4.3%.
The result for `Cc1ccc(C)c2[nH]c(=O)c(CN(Cc3ccc4c(c3)OCO4)Cc3nnnn3Cc3ccco3)cc12` reads 10.8%; that for `CCOc1nc(NC2CCCC2)nc(N2CCC(C)CC2)n1`, -3.8%; that for `CCOC(=O)c1ccccc1N/C=C1\CCCC1=O`, 0.9%.
In the case of `Cc1ccc(O)c(N=Nc2ccc(S(=O)(=O)N3CCCC3)cc2)c1`, the activation is -0.2%.
As to `Cn1cccc1/C=N/N1CCN(Cc2cccc3ccccc23)CC1`, the activation is 3%.
As for `CC(Nc1cccnc1)=C(C#N)C#N`, the figure is -7.7%; as for `Clc1ccccc1CSc1nnc(-c2ccccn2)n1Cc1ccco1`, 31.6%.
For the compound `COc1ccc(C)cc1NC(=O)CSc1nnc(-c2ccccn2)n1Cc1ccco1`, the activation was 1.2%.
Turning to `Cc1cccc(C(C)C)c1NC(=O)c1ccc(COc2ccc3c(C)cc(=O)oc3c2)cc1`, the activation was 3.9%.
As for `CCOC(=O)N1CCC(N(CCOC)C(=O)Nc2ccc(Cl)c(Cl)c2)CC1`, the figure is -4.1%; as for `CCC(C)(C(=O)NC1CCCCC1)N(Cc1cccs1)C(=O)Cc1cccs1` (stereo unspecified), 3.8%; as for `CCN(C(=O)COC(=O)C1CCN(S(=O)(=O)c2c(Cl)cccc2Cl)CC1)C1CCCCC1`, -3.1%.
As for `Cn1c(=O)c2c(nc(Oc3ccc4c(c3)OCO4)n2Cc2ccc(F)cc2)n(C)c1=O`, the activation was 67.5% (active).
As for `COc1ccc2nc(NC(=O)CCNS(=O)(=O)c3ccc4c(c3)oc(=O)n4C)sc2c1`, the figure is -3.3%; as for `Cc1cc(C)n(-c2cccc(CN3CCC(CO)(Cc4ccccc4)CC3)c2)n1`, -3.3%.
Regarding `O=C(CSc1nnc(-c2ccccn2)n1Cc1ccco1)c1ccc(Cl)cc1`, the activation is 81.9%.
Take `N#C/C(=C\c1ccc(-c2ccccc2Cl)o1)C(=O)Nc1nc2ccccc2s1`: the activation is -1.8%.
The result for `Cc1ccc(S(=O)(=O)Nc2ccccc2C(=O)Nc2nc(-c3ccc(F)cc3)cs2)cc1` reads 13%; that for `O=C(c1ccc(S(=O)(=O)N2CCCC2)cc1)N1CCC(CN2C(=O)c3cccc4cccc(c34)C2=O)CC1`, 0.7%.
As for `CCn1c(=O)c(-c2ccccc2)c(O)c2ccccc21`, the figure is 1.3%; as for `Cc1cccc2cc(CN(Cc3cccs3)C(c3nnnn3C3CCCC3)C(C)C)c(=O)[nH]c12` (stereo unspecified), 66% (active); as for `O=C(Cc1cccs1)N(Cc1cccs1)C1(C(=O)NC2CCCC2)CCCCC1`, -2.8%.
Regarding `COc1ccccc1CN(Cc1cc2cc(C)ccc2[nH]c1=O)Cc1nnnn1Cc1ccco1`, the activation was -3.4%.
Turning to `Cc1ccc(N2CC(C(=O)N3CCCCCC3)CC2=O)cc1` (stereo unspecified), the activation is 1.5%.
As for `O=C(c1ccc([N+](=O)[O-])cc1)N(Cc1ccc(Cl)cc1Cl)N1C(=O)CCCC1=O`, the figure is -0.8%; as for `COc1ccccc1NC(=O)CSc1nnc(-c2ccccn2)n1Cc1ccco1`, 17.1%.
For `CC1=CC(C)(C)N(C)C(=O)N1c1ccc(Cl)cc1`, the activation was 7.6%.
As for `Cc1ccc(C(C)NC(=O)c2cc(C)oc2C)cc1` (stereo unspecified), the figure is 8.6%.
Consider `O=C(c1ccc(=O)[nH]c1)N(Cc1cccs1)C1(C(=O)NC2CCCC2)CCCCC1`, for which the activation is 5.3%.
As for `COc1ccc(C[C@H]2CN3C(=NC[C@H]3C)N2CCNC(=O)c2ccc(C)c(Br)c2)cc1`, the figure is 12.5%.
As for `CC(=O)NCC(=O)N(Cc1ccco1)C1(C(=O)NC2CCCCC2)CCCCC1`, the activation is 3.8%.
As for `O=C(c1ccc(Cl)cc1)N(Cc1ccccc1F)N1C(=O)CCCC1=O`, the figure is -0.9%; as for `Cc1ccc(S(=O)(=O)N2CCN(CC(=O)N/N=C/C=C/c3ccccc3)CC2)cc1`, 0.3%.
The result for `COc1ccc(-n2c(C)cc(C(=O)COc3ccc(-n4cnnn4)cc3)c2C)cc1` reads 3.1%.
The result for `NC(=O)CSc1nnc(-c2ccccn2)n1Cc1ccco1` reads 2.2%; that for `COC(=O)CSc1nnc(-c2ccccn2)n1Cc1ccco1`, -0.5%; that for `CCNS(=O)(=O)c1ccc(CCC(=O)Nc2ccccc2C(=O)OC)cc1`, -1.4%.
Consider `O=C(Nc1nc(-c2ccccc2)cs1)c1ccccc1NS(=O)(=O)c1ccc(F)cc1`, for which the activation is 111% (active).
As for `Cc1ccccc1NC(=S)N(Cc1cccs1)C1CCCCC1`, the figure is -6.5%.
As for `COc1cc(OC)cc(C(=O)NCC(=O)N2CCCCC2)c1`, the figure is -0.7%; as for `COc1ccc(-c2ccc(C#N)c(SCC(=O)Nc3sc4c(c3C#N)CCC4)n2)cc1`, -2.3%; as for `Cc1nnc(SCC(=O)N2c3ccccc3CC2C)[nH]c1=O` (stereo unspecified), 7.1%.
The result for `CCCn1c(-c2cccs2)nc2nc3ccccc3nc21` reads 13.8%; that for `CCCOC(=O)NC1C(NC(=O)OCCC)N(C)C(=O)N1C` (stereo unspecified), -2.1%; that for `CCC(C)(C(=O)NC1CCCCC1)N(Cc1ccco1)C(=O)c1ccc2c(c1)OCO2` (stereo unspecified), 1.2%.
For `CCC(C)(C(=O)NC1CCCCC1)N(Cc1ccco1)C(=O)CNC(=O)c1ccccc1` (stereo unspecified), the activation was 1.6%.
In the case of `Cc1cccc(C(=O)Nc2cccc(C(=O)N/N=C/c3ccc4c(c3)OCO4)c2)c1`, the activation is -5.3%.
As for `CCC(c1nnnn1C1CCCC1)N(Cc1cccs1)Cc1cc2cc(C)ccc2[nH]c1=O` (stereo unspecified), the figure is 3.2%.
Consider `CN(C)/C=C/C(=O)c1cccc(C(F)(F)F)c1`, for which the activation was 2.5%.
The result for `Cc1ccc(C(=O)NCCN2C3=NC[C@H](C)N3C[C@H]2Cc2ccc(O)cc2)cc1Br` reads 25.2%; that for `Cc1cccc(N2CCN(C(=O)c3cccc(N4CCCC4=O)c3)CC2)c1C`, -3.4%; that for `O=C(NCC1CCCO1)C1CCCN(S(=O)(=O)c2ccc(Br)cc2)C1` (stereo unspecified), 0.4%.
As for `COc1ccc2cc(CN(CC3COCCO3)S(=O)(=O)c3c(C)cc(C)cc3C)c(=O)[nH]c2c1` (stereo unspecified), the figure is -0.5%; as for `Oc1cccc(C(O)CNCc2ccc(OCc3ccc(Cl)cc3Cl)cc2)c1` (stereo unspecified), 103% (active).
Turning to `COc1ccc([N+](=O)[O-])cc1NC(=O)COC(=O)c1ccccc1C(=O)c1ccccc1`, the activation is -5.5%.
The result for `Cc1c(Cl)cccc1N1C(=O)C2ON(c3ccccc3)C(c3cccnc3)C2C1=O` (stereo unspecified) reads 0.9%; that for `CCC(C)(C(=O)NC1CCCC1)N(Cc1ccco1)C(=O)c1ccc2c(c1)OCO2` (stereo unspecified), 10.3%.
The result for `Cn1c(=O)oc2cc(S(=O)(=O)N3CCN(c4ccc(F)cc4)CC3)ccc21` reads -1.1%; that for `COc1ccc(C(=O)CSc2nnc(-c3ccc(S(=O)(=O)N4CCOCC4)cc3)o2)cc1`, 50.2% (active).
The result for `COc1ccc(S(=O)(=O)N2CCCC(C(=O)NC3CCCC3)C2)cc1OC` (stereo unspecified) reads -2.8%.
Take `COCC(=O)N(Cc1cc2ccccc2[nH]c1=O)c1ccc(OC)cc1`: the activation was 9.6%.
As for `Cn1c(=O)c2c(nc(Oc3ccc4c(c3)OCO4)n2Cc2ccc(Br)cc2)n(C)c1=O`, the activation is 9.8%.
As for `O=C(CCCCCBr)N1CCC(CC2CC(c3ccc(Cl)cc3)=NO2)(C(=O)NCC2CCCCC2)CC1` (stereo unspecified), the figure is -0.1%.
The result for `Cc1cc(C)c2cc(CN(Cc3ccc4c(c3)OCO4)Cc3nnnn3Cc3ccco3)c(=O)[nH]c2c1` reads 83.5% (active).
With `CCN(CC)S(=O)(=O)c1ccc(-c2nnc(SCC(=O)c3ccc(OC)cc3)o2)cc1`, the activation is 3.1%.
As to `CCC(C)(C(=O)NC1CCCC1)N(Cc1cccs1)C(C)=O` (stereo unspecified), the activation was -2.2%.
In the case of `Cc1ccc(N2C(=O)C(c3c(C)[nH]n(-c4ccccc4)c3=O)(C(F)(F)F)C3=C2CC(C)(C)CC3=O)cc1` (stereo unspecified), the activation was -2.8%.
On to `O=c1[nH]cc(S(=O)(=O)NCc2ccccc2)c(=O)[nH]1`, for which the activation is -1.3%.
As for `CCCn1c(C(CO)Nc2nc(-c3cccc(Br)c3)cs2)nc2ccccc21` (stereo unspecified), the figure is 2.4%; as for `CC(C)N1CCc2c(sc(NC(=O)c3ccc4ccccc4c3)c2C(N)=O)C1`, -0.3%; as for `CC(=O)Nc1ccc(N/C=C/C(=O)c2ccccc2)cc1`, -0.7%.
The result for `O=c1cc(N2CCN(c3ccccc3)CC2)[nH]c(=O)n1Cc1ccc(F)cc1` reads -5.2%.
As for `CCN(CC)CCNc1nc(C(F)(F)F)nc2c1nnn2Cc1ccccc1`, the figure is -3.1%; as for `COc1cc([N+](=O)[O-])ccc1NC(=O)Nc1ccc(C(=O)N2CCCC2)cc1`, -5.9%.
Regarding `Cc1nc(C)c(NC(=O)OC(C)C)cc1NC(=O)OC(C)C`, the activation was -4.7%.
As for `Cc1cc(Nc2ccc(Cl)cc2)n2ncnc2n1`, the figure is -0.8%; as for `O=C(Cc1ccccc1)c1c[nH]c(C(=O)NCCCn2ccnc2)c1`, 1.2%.
